Most compounds without a hit are left out; they make up all but 6.9% or so of the library.
Giardia kill: Giardia lamblia killing; hit rate 0.15% among 340,000; AID 540267; Giardia lamblia trophozoite viability; activity change, % at 7.66 µM, hits read low; in the data active = activity change below about -80%; inconclusive = between about -30% and that limit;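 note: parasites exposed to compound for two days anaerobically before the ATP read; % is set by controls: 0 for no effect and ±100 for the full control effect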
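Giardia trophozoites, 100 cells per well, were exposed to compounds for 48 hrs at 37 deg C under anaerobic conditions; viability was then read as ATP content by bioluminescence after 15-30 min at room temperature.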
MCF10A rereplic: inducers of DNA re-replication in MCF 10A breast cells | MCF 10A DNA re-replication, Hoechst nuclear intensity, 48 h | Potency, µM (titrated, usually from 46.1 µM), for the others: at the top dose activity, positive = re-replication, actives largely listed as activators | hit rate 2.9% among 350,000; note: potency is the fitted concentration of half-maximal effect; % of control where 0% means no effect; nearly all actives have a fitted effect of over 50% in size
Vif-APOBEC3G blk: Vif-A3G binding inhibition | Potency, µM (highest dose often 46.1 µM), for inactives: top-dose activity, negative = active, usual class: inhibitors | Q9HC16 | HeLa A3G-eYFP + Vif (tagged APOBEC3G with the HIV-1 protein that degrades it), YFP fluorescence, overnight | hit rate 0.076% among 410,000; note: potency is the fitted concentration of half-maximal effect; % is set by controls: 0 for no effect and ±100 for the full control effect; nearly all actives have a fitted effect of over 60% in size
Target sequence (Q9HC16 whole entry, looked up): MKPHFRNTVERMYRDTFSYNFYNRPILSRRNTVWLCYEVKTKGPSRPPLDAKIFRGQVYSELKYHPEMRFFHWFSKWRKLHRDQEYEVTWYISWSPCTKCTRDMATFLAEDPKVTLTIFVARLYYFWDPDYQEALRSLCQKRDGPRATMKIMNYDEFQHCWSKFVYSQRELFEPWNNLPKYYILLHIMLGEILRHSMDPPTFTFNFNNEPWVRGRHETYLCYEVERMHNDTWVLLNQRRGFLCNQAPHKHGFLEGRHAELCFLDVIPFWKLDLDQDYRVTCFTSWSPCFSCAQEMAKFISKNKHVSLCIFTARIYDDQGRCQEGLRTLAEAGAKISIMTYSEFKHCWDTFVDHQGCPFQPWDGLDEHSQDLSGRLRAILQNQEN
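Read-out is eYFP fluorescence (Ex 488/Em 500-530) from Vif-expressing HeLa A3G-eYFP cells; more signal means A3G escaped Vif-mediated degradation. Cells plated overnight, compound pinned in, incubated overnight at 37 deg C.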
IL1B secr inh: inhibitors of inflammasome signaling (IL-1 beta secretion); THP-1 LPS/ATP IL-1B secretion, AlphaLISA, 16 h; stronger effect = lower value; activity change, % at 57.5 µM; hit rate 4.7% among 360,000; in the data active = activity change below about -50%; inconclusive = mostly about -30% to -49%; note: % is set by controls: 0 for no effect and ±100 for the full control effect
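THP-1 cells pretreated 1 hr with compounds (up to 57.5 uM final), then stimulated with LPS (250 ng/mL final) plus ATP (1.25 mM final); secreted IL-1B measured by AlphaLISA after 16 hr, decreased signal indicating inhibition.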
SW480 rereplic: inducers of DNA re-replication in SW480 colon cancer cells | SW480 DNA re-replication, Hoechst DNA content imaging, 48 h | Potency, µM (series often up to 46.1 µM), without a hit: at the highest dose re-replication activation, hits mostly activators | hit rate 1.8% among 340,000; note: potency is the fitted concentration of half-maximal effect; % of control where 0% means no effect; nearly all actives have a fitted effect of over 55% in size
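Cells (250 per well) received 23 nL compound or DMSO by pin tool and were kept 48 hr at 37 C, 5% CO2. Nuclei were then stained with Hoechst for 40 min and scanned for DNA content.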
Vif-A3F inh: blocks the Vif interaction with APOBEC3F; Potency, µM (doses to about 46.1 µM), for inactives: at the highest dose activity, negative = active; AID 602313; hit rate 0.2% among 390,000; HeLa A3F-eYFP + Vif (tagged APOBEC3F with the HIV-1 protein that degrades it), YFP fluorescence increase; note: potency is the fitted concentration of half-maximal effect; % of control where 0% means no effect; nearly all actives have a fitted effect of over 65% in size
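HeLa cells stably expressing A3F-eYFP plus Vif, plated and incubated overnight at 37 deg C, then exposed to compounds overnight at 37 deg C. Blocked degradation read as raised yellow fluorescence (Ex 488/Em 500-530).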
* hit, by the source's call; i = inactive; u = inconclusive; x = no result shown; [ ] = dose if it differs, or a comment. Unless noted, calls come from the whole dose curve; as a rule, active = well fitted curve in the direction sought with a large enough effect; inconclusive = small, poorly fitted or top-dose-only effect, or another doubt; inactive = no such curve, though single readings can be large; an effect the other way counts as inactive or inconclusive.

SMILES	Giardia kill	MCF10A rereplic	Vif-APOBEC3G blk	IL1B secr inh	SW480 rereplic	Vif-A3F inh
COc1ccc(/C=C/C(=O)c2ccc([N+](=O)[O-])o2)cc1	-21.3	2.31µM*	u	-13.5	11.6µM*	-1.8%
Cc1c(C(=O)N2CCN(c3ccc(F)cc3)CC2)sc2nc(-c3ccccc3)cn12	0.4	18.8%	1.9%	0.3	-6.2%	-3.9%
CC(C)=CCC/C(C)=C/C=C/C(C)=C/C=C/C(C)=C/C=C/C=C(C)/C=C/C=C(C)/C=C/C=C(\C)CCC=C(C)C	x	u	x	x	18.8µM*	x
CCOc1ccccc1CNC(=O)CN1C(=O)CCn2nc(-c3cn(C)c4ccccc34)cc21	x	x	-1.1%	x	x	-1.8%
C=C1CCC[C@]2(C)C[C@H]3OC(=O)C(CNC(CC)CO)[C@H]3CC12 (some centres not stated)	-9.8	18.6%	-11.2%	-97.7*	u	-1.4%
COc1ccc(CNC(=O)CCCc2cn(C)c3ccccc23)c(OC)c1	x	x	-2.4%	x	x	12.4%
COCc1cc(C)nc(OCC(=O)N/N=C/c2ccc(OC)c(OC)c2)c1C#N	6.5	u	-3.2%	-21.4	9.7%	-15.7%
COC(=O)COc1ccc(NS(=O)(=O)c2cccc([N+](=O)[O-])c2)cc1	1.0	16.5%	-0.8%	-151.7*	-25.6%	-1.7%
S=C1NC(c2ccccc2)=NCN1c1ccc(Cl)cc1	-11.3	0.8%	3.4%	-1.3	0.5%	-4.9%
Fc1cccc(/C=N/Nc2ccccn2)c1	-11.5	6.2%	1.0%	-72.0*	-2.7%	u
CCN(CC)S(=O)(=O)c1ccc(C)c(NC(=S)N2CCN(C/C=C/c3ccccc3)CC2)c1	17.2	25.6%	4.4%	-7.0	26.7%	1.2%
CN(C)S(=O)(=O)c1ccccc1C#N	-4.7	19.1%	-2.9%	5.4	-6.1%	-6.0%
CCC(C)(C)NS(=O)(=O)c1cc(-c2cc(C)no2)ccc1C	x	x	4.3%	x	x	3.4%
O=CNCCCc1nc2ccccc2n1CCc1ccccc1	10.5	14.4%	4.2%	-11.9	-2.4%	-3.3%
CC(C)/C=C1\CC/C(=C\c2cccnc2)C1=O	0.4	1.6%	2.0%	-9.8	2.9%	-8.3%
O=[N+]([O-])c1ccccc1S(=O)c1ccccc1[N+](=O)[O-]	x	x	-9.8%	218.9	x	x
O=C(Oc1ccc(-c2ccccc2)cc1)c1ccco1	1.3	13.6%	2.4%	2.6	3.1%	-15.9%
CCOc1ccc(NC(=O)CC2C(=O)N(c3ccccc3)C(=O)N2Cc2cccc(OC)c2)cc1 (configuration not stated)	x	x	2.3%	x	x	-3.7%
O=S(=O)(N1CCN(c2nc(-c3cccs3)nc3ccccc23)CC1)C(F)(F)F	17.1	x	2.4%	x	x	x
COc1cc2ncnc(NCCCN3CCOCC3)c2cc1OC	-15.2	-1.1%	4.1%	-2.4	-3.4%	-1.3%
O=C(NCc1ccccc1)NC1COc2ccccc2C1 (configuration not stated)	x	x	2.4%	x	x	10.9%
Cc1cccn2c(=O)c3cc(C(=O)NCc4ccco4)c(=N)n(C4CCCC4)c3nc12	27.8	2.06µM*	0.3%	29.0	1.84µM*	1.9%
Fc1ccc(Nc2nc(NCc3ccco3)c3ccccc3n2)cc1	25.7	u	-19.1%	-102.0*	u	5.6%
CN(Cc1ccccc1F)C(=O)c1ccccc1Sc1ccccc1C#N	-15.4	6.9%	-2.5%	-66.1*	3.0%	-10.8%
Cc1ccc(-c2nn(-c3ccccc3)cc2NC(=O)CCl)cc1	10.1	u	u	-99.7*	18.4µM*	-1.5%
SMILES	Giardia kill	MCF10A rereplic	Vif-APOBEC3G blk	IL1B secr inh	SW480 rereplic	Vif-A3F inh
COc1ccc(Cl)cc1Nc1nc2ccc(C(=O)c3ccccc3)cc2n2cnnc12	x	x	0.1%	x	x	0.2%
COc1ccc(Br)cc1/C=C/C(=O)Nc1ccc(C)cc1	-5.0	1.0%	-0.7%	-66.9*	-6.6%	2.8%
CSc1nnc(NC(=O)c2nc(S(=O)(=O)Cc3cccc(C)c3)ncc2Cl)s1	-1.4	2.06µM*	-20.7%	-101.6*	21.1%	-2.2%
COc1ccc(-n2nc(C(=O)NCC(=O)NCCCN3CC(C)CC(C)C3)c3ccccc3c2=O)cc1Cl (configuration not stated)	-8.9	17.9%	3.2%	-70.7*	u	-3.5%
CCOC(=O)C1CCC(CN(Cc2cccc(Br)c2)S(=O)(=O)c2ccc(C)cc2)CC1 (configuration not stated)	x	x	-3.0%	x	x	2.8%
CCc1cccc2c1Sc1ccccc1CC2N1CCNCC1 (configuration not stated)	8.2	u	-26.2%	-92.5*	86.4%	9.8%
Cc1ccccc1C(=O)N1CCN(c2ccc(NC(=O)c3cccc(OC(C)C)c3)cc2)CC1	-8.8	2.2%	1.9%	-1.1	-2.7%	9.6%
CSc1cccc(CN2CCC(CO)(Cc3cccc(C(F)(F)F)c3)CC2)c1	-29.6	u	-7.2%	-96.1*	21.2%	0.8%
COC(=O)COc1ccc(S(=O)(=O)Nc2cc([N+](=O)[O-])ccc2C)cc1	-7.3	2.1%	-9.5%	39.0	3.8%	12.0%
COc1ccc(NC(=O)c2nc(C)c(C3(C)CC(c4cccnc4)=NO3)s2)cc1 (configuration not stated)	-19.9	u	-25.8%	30.7	7.31µM*	-2.7%
CCC(=O)Nc1ccc(NC(=O)c2ccco2)c(OC)c1	-8.3	10.3%[9.22 µM]	-6.4%	-22.3	-4.0%	1.6%
CCOC(=O)C(C)Oc1cccc2c(=O)n(CC(=O)NCc3ccco3)ccc12 (configuration not stated)	30.2	u	u	-54.5*	1.3µM*	-18.0%
CCCCn1c(N)c(N(Cc2ccccc2OC)C(=O)C(C)Oc2ccc(Cl)cc2)c(=O)[nH]c1=O (configuration not stated)	-2.3	-17.5%	-8.0%	i	20.6µM*	-17.5%
C[C@H]1CN([C@@H](C)CO)C(=O)Cc2cc(NS(C)(=O)=O)ccc2O[C@@H]1CN(C)Cc1ccc(Cl)c(Cl)c1	5.5	-8.1%	-0.2%	u	-1.4%	-4.9%
CCOc1ccccc1NC(=O)c1ccc(F)c(S(=O)(=O)N2CCN(c3ccc(F)cc3)CC2)c1	x	x	8.4%	x	x	6.7%
COc1cccc(-c2nc(CS(=O)CC(=O)N3CCN(c4cccc(C(F)(F)F)c4)CC3)c(C)o2)c1 (configuration not stated)	x	x	0.1%	x	x	-7.0%
CCN(CC)S(=O)(=O)c1cc([N+](=O)[O-])ccc1NNC(=O)Nc1ccc(Cl)c(Cl)c1	1.8	u	1.8%	-67.1*	26.7%	0.3%
O=C(c1cccc(C(F)(F)F)c1)N1CCc2c([nH]c3ccccc23)C1C(F)(F)F (configuration not stated)	-1.7	u	-27.1%	-83.1*	u	u
CCC(=O)Nc1nn(CC(C)C)c2nc3ccc(C)cc3cc12	6.3	u	-5.6%	-7.4	18.4µM*	5.1%
CCc1nn(CCCC(=O)N2CCN(c3cc(Cl)ccc3C)CC2)c(=O)c2cc3occc3n12	x	x	5.6%	x	x	6.7%
CCN(CC)CC(=O)Nc1sc(C)cc1C(=O)c1ccccc1	4.3	u	-4.6%	-23.4	9.3%	-2.3%
